Where “and” joins values, the source holds several entries; their conditions need not be identical. Equal values may be shown once. Inconclusive results are not listed. Calls of active or inactive are those of the source. Unless noted, calls follow the shape of the dose curve; as a rule, active = well fitted curve in the direction sought with a large enough effect; inconclusive = small, poorly fitted or top-dose-only effect, or another doubt; inactive = no such curve, though single readings can be large; an effect the other way counts as inactive or inconclusive.
Columns and labels:
[1] = target: Thyroid hormone receptor beta (Homo sapiens) (UniProt P10828); assay: qHTS assay for small molecule agonists of thyroid hormone receptor beta signaling (AID 588545; calls by dose curve;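 also: 0% = DMSO only and 100% = 10 nM T3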)
In short: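 TR-UAS-bla-GripTite HEK 293 cells in medium with 2% charcoal/dextran FBS, 0.1 mM NEAA and 1 mM sodium pyruvate were treated with titrated compounds for 18 hrs at 37 C. Beta-lactamase reporter was read with CCF4 dye (ex 405, em 460/530 nm); EC50 from Hill fits.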

[2] = qHTS assay for small molecule antagonists of retinoid X receptor alpha signaling (AID 588546; active = well fitted inhibition curve with a large enough effect in the signal ratio, with a control signal flat, not every such curve was filed as active; the % refers to the signal ratio;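 also: cells stimulated with 9-cis-retinoic acid as agonist; % is scaled to controls: 0 for no effect and ±100 for the full control effect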); details: HEK293T RXRa-UAS-bla, beta-lactamase ratio, antagonist mode; measured here: W530 green channel, cytotoxicity proxy
In short: (§1)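 Beta-lactamase reporter inhibition, read as CCF4 fluorescence ratio (ex 405, em 460/530 nm) after 2 h at RT. HEK293T UAS-bla cells, 2500/well, were stimulated with 9-cis-RA at 500 or 100 nM final alongside test compound for 18 h at 37 C.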

[3] = target: Retinoic acid receptor RXR-alpha (Homo sapiens) (UniProt P19793); assay: as above; details: HEK293T RXRa-UAS-bla, beta-lactamase ratio, antagonist mode
In short: as §1

[4] = target: Thyroid hormone receptor beta (Homo sapiens) (UniProt P10828); assay: qHTS assay for small molecule antagonists of thyroid hormone receptor beta signaling (AID 588547; active = well fitted inhibition curve with a large enough effect in the signal ratio, with a control signal flat, not every such curve was filed as active; the % refers to the signal ratio;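 also: cells stimulated with 0.4 nM T3 agonist during compound exposure; series mostly up to about 77 µM; % is scaled to controls: 0 for no effect and ±100 for the full control effect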); details: TR-UAS-bla HEK293, beta-lactamase ratio, antagonist mode, 18 h
In short: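 TR-UAS-bla GripTite HEK293 cells in 2% charcoal/dextran FBS medium were preincubated 4 h at 37 C, given compound (0.59 nM to 92 uM) plus 0.4 nM T3 (final) for 18 h, then CCF4 for 2 h at RT; Hill fit gave IC50.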

[5] = target: Glucagon-like peptide 1 receptor (Homo sapiens) (UniProt P43220); assay: qHTS of GLP-1 Receptor Agonists: LOPAC Validation (AID 624148);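 also: 0% is about no effect; higher luminescence signal means agonism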
In short: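 HEK293 cells stably co-expressing a cAMP-responsive luciferase reporter and a hypersensitive GLP-1R were plated 12 h at 37 °C and exposed to compounds for 4-6 hr at 37 °C, 5% CO2. Luminescence was read 12 min after adding detection reagent.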

[6] = target: Voltage-gated inwardly rectifying potassium channel KCNH2 (Homo sapiens) (UniProt Q12809); assay: qHTS Assay for Small Molecule Inhibitors of the Human hERG Channel Activity (AID 588834);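 also: lower thallium flux fluorescence means stronger hERG block; nearly all actives have a fitted effect of over 50% in size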; also: potency is read from the fitted curve at half-maximal effect
In short: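 Thallium-flux (FluxOR) read-out on FDSS: fluorescence read 10 s before and 2 min after stimulation buffer. hERG-BacMam-transduced U2OS cells, compound exposure about 10 min. AC50 by standard Hill equation.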

[7] = target: Luciferin 4-monooxygenase (Photinus pyralis) (UniProt P08659); assay: Biochemical firefly luciferase enzyme assay for NPC (AID 624030);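 also: purified P. pyralis luciferase at 10 nM with luciferin and ATP substrate; series mostly up to about 59 µM; 0% = DMSO and -100% = full luciferase inhibition by PTC124 control; nearly all actives have a fitted effect of over 70% in size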
In short: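 Counter-screen for direct inhibition of the luciferase enzyme by approved-drug library compounds, run at 10 nM enzyme in 50 mM Tris acetate (final). Luminescence was read within 5 min of enzyme-buffer addition and normalized to PTC124 versus DMSO (0%).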

[8] = S16 Schwann cell viability assay (CellTiter-Glo assay) (AID 624031);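 also: native untransfected S16 rat Schwann cells; cellular ATP luminescence as a viability measure; series mostly up to about 58 µM; plate controls were DMSO-treated cells for no effect and cell-free wells for full effect; nearly all actives have a fitted effect of over 70% in size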
In short: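 Concentration-effect curves come from CellTiter-Glo luminescence of S16 rat Schwann cells after 24 h compound exposure. Each reading was normalized to DMSO wells (0%) and wells without cells, and curves were ranked by r2 and response magnitude.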

[9] = target: Glucocorticoid receptor (Homo sapiens) (UniProt P04150); assay: qHTS assay for small molecule antagonists of glucocorticoid receptor signaling (AID 588533; active = well fitted inhibition curve with a large enough effect in the signal ratio, with a control signal flat, not every such curve was filed as active; the % refers to the signal ratio;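 also: cells stimulated with 2 nM dexamethasone as agonist; % is scaled to controls: 0 for no effect and ±100 for the full control effect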)
In short: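 Antagonist-mode qHTS: compound titrations added to GRE-bla HeLa cells, then dexamethasone 2 nM final; 18 h, 37 C. CCF4 FRET fluorescence normalized to dexamethasone and DMSO; IC50 from Hill fit.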

[10] = target: Peroxisome proliferator-activated receptor gamma (Homo sapiens) (UniProt P37231); assay: qHTS assay for small molecule agonists of peroxisome proliferator-activated receptor gamma signaling (AID 588536; active = well fitted curve in the direction sought with a large enough effect in the signal ratio, with a control signal flat, not every such curve was filed as active; the % refers to the signal ratio;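 also: 0% = DMSO basal wells and 100% = rosiglitazone at 2 µM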)
In short: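 Compound treatment: 16 h, 37 C, HEK293 GeneBLAzer cells. Detection: CCF4, 2 h RT. Values: Hill-fit EC50, efficacy as % of 2 uM rosiglitazone.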

[11] = target: Peroxisome proliferator-activated receptor gamma (Homo sapiens) (UniProt P37231); assay: qHTS assay for small molecule antagonists of peroxisome proliferator-activated receptor gamma signaling (AID 588537; active = well fitted inhibition curve with a large enough effect in the signal ratio, with a control signal flat, not every such curve was filed as active; the % refers to the signal ratio;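 also: reporter cells co-stimulated with 50 nM rosiglitazone agonist during compound treatment; % of control where 0% means no effect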)
In short: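 HEK293 cells, PPAR-gamma-UAS-bla, 3000/well. Pre-incubation 6-6.5 h, 37 C. Compound titration with rosiglitazone 50 nM final, 16 h. CCF4 dye, 2 h RT, dual-emission fluorescence.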

[12] = S16 Schwann cell PMP22 intronic element firefly luciferase assay (AID 624032);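 also: series mostly up to about 58 µM; plate controls were DMSO for no effect and PTC124 positive control mean for full effect; nearly all actives have a fitted effect of over 30% in size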
In short: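 Rat S16 Schwann cells stably carrying a PMP22 intronic element-driven Fluc reporter were seeded overnight, then exposed to compounds for 24 h at 37 °C. Luminescence was normalized to PTC124 (positive control) and DMSO (0% activity).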

[13] = target: Glutaminase kidney isoform, mitochondrial (Homo sapiens) (UniProt O94925); assay: qHTS for Inhibitors of Glutaminase (GLS): LOPAC Validation (AID 624146)
In short: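 Read-out is an Amplex red fluorescence increase coupled through glutamate oxidase and HRP, measured before and after 30 min room-temperature incubation. hKGA is in 45 mM KH2PO4 (pH 8.2) with 0.02% Tween-20; glutamine added as 1mM solution.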

[14] = qHTS of Trypanosoma Brucei Inhibitors: LOPAC Validation (AID 624147)
In short: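 Assay buffer: 50 mM TEA pH 7.2, 100 mM KCl, 10 mM MgCl2, 0.05% BSA, 0.01% Tween-20. Pyruvate kinase from T. brucei plus substrate met compound, then ADP (130 uM final). Luminescence was read post 45 min RT.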

[15] = qHTS assay for small molecule antagonists of peroxisome proliferator-activated receptor delta signaling (AID 588535); details: HEK293T PPARd-UAS-bla, beta-lactamase FRET ratio, 18 h; 460 nm channel;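 also: cells co-treated with a PPAR-delta agonist as stimulator during compound exposure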
In short: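 Compounds tested in titration on PPAR-delta-UAS-bla HEK293T cells grown in charcoal/dextran-stripped serum (2%); beta-lactamase activity read via CCF4 emission at 460 and 530 nm.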

[16] = target: Vitamin D3 receptor (Homo sapiens) (UniProt P11473); assay: qHTS assay for small molecule antagonists of vitamin D receptor signaling (AID 588541; calls by dose curve;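 also: receptor activated by calcitriol during compound treatment; series mostly up to about 77 µM; % is scaled to controls: 0 for no effect and ±100 for the full control effect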)
In short: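 VDR-UAS-bla HEK293T cells (2000/well, 2% charcoal-stripped FBS) were treated with titrated compounds plus 1-alpha,25-dihydroxyvitamin D3 (50 nM or 3 nM final) for 16 h at 37 C. CCF4 beta-lactamase fluorescence was read; Hill fits gave IC50.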

[17] = target: Vitamin D3 receptor (Homo sapiens) (UniProt P11473); assay: qHTS assay for small molecule agonists of vitamin D receptor signaling (AID 588543; calls by dose curve;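 also: 0% = DMSO basal and 100% = reference agonist control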)
In short: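 β-lactamase reporter, VDR-UAS-bla HEK293T, agonist mode. Cells plated 5 h at 37 °C, compound titration 16 h at 37 °C, CCF4 dye 2 h RT, ratio 460/530 nm. Hill fit → EC50, efficacy vs 50 nM 1α,25-(OH)2D3.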

[18] = qHTS assay for small molecule agonists of retinoid X receptor alpha signaling (AID 588544; calls by dose curve); details: HEK293T RXRa-UAS-bla, beta-lactamase reporter, 18 h; 530 nm emission
[19] = target: Retinoic acid receptor RXR-alpha (Homo sapiens) (UniProt P19793); assay: as above
[20] = S16 Schwann cell PMP22 intronic element beta-lactamase assay (AID 624044; calls by dose curve;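 also: 0% = DMSO and -100% = potassium clavulanate positive control; nearly all actives have a fitted effect of over 15% in size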)
In short: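 Beta-lactamase reporter under a PMP22 intronic regulatory element in stable S16 rat Schwann cells; 24 h compound exposure. 460 nm blue signal normalized between DMSO (0%) and potassium clavulanate, with 535 nm FRET tracking viability; curves classed by r2 and response.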

Sequence of Retinoic acid receptor RXR-alpha (Homo sapiens) (P19793 whole entry, looked up): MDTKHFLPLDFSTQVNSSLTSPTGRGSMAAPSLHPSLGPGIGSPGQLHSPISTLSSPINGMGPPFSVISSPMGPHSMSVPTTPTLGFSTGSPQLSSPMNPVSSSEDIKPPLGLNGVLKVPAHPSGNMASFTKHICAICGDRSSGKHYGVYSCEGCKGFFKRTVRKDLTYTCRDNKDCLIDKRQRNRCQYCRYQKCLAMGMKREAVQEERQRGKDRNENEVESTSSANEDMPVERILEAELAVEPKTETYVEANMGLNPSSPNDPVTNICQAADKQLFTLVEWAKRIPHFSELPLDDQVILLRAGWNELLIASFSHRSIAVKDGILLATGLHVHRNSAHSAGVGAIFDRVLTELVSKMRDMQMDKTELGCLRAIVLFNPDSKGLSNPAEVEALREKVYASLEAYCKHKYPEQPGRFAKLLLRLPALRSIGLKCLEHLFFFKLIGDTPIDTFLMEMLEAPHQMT
Sequence of Thyroid hormone receptor beta (Homo sapiens) (P10828 whole entry, looked up): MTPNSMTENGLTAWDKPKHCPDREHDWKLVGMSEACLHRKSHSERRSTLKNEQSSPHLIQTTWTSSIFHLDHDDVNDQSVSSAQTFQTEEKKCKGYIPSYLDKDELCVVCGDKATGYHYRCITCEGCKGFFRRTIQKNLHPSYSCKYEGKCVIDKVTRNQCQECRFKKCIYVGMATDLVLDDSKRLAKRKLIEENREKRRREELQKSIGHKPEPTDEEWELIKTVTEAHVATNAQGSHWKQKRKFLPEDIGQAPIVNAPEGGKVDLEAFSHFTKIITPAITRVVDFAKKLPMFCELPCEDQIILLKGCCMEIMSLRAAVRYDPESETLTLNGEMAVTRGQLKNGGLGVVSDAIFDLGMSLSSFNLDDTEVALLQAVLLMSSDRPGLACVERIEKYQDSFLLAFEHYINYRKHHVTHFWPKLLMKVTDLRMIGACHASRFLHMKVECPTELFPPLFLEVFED
Sequence of Peroxisome proliferator-activated receptor gamma (Homo sapiens) (P37231 whole entry, looked up): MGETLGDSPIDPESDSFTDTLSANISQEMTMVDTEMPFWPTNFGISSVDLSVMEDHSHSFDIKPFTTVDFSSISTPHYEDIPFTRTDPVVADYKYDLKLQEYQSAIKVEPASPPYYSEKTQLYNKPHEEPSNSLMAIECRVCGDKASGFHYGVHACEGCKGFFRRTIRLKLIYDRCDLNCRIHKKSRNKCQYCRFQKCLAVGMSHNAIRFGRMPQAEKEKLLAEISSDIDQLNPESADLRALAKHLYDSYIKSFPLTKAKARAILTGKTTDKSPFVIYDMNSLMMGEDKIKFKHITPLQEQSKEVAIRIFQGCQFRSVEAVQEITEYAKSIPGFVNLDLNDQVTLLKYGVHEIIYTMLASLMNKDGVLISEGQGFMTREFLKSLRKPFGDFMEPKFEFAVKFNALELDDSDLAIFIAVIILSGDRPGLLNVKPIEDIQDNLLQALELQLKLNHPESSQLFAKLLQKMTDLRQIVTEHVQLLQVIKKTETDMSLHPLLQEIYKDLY
Sequence of Luciferin 4-monooxygenase (Photinus pyralis) (P08659 whole entry, looked up): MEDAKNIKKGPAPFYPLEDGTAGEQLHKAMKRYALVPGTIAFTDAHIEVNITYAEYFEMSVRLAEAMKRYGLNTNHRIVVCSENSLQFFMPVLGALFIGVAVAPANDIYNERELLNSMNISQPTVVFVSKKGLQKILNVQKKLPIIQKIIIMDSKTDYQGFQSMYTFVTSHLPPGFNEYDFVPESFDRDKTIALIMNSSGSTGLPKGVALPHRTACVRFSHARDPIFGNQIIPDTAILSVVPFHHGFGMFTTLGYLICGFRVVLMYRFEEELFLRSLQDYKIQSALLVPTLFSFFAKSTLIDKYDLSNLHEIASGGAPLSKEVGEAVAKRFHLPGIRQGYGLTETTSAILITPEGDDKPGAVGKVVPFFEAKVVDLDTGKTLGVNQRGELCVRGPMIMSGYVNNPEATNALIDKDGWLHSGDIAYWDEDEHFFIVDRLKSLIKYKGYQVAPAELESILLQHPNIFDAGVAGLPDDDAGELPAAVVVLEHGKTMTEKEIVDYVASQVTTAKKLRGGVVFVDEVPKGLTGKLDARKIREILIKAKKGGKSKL
Sequence of Vitamin D3 receptor (Homo sapiens) (P11473 whole entry, looked up): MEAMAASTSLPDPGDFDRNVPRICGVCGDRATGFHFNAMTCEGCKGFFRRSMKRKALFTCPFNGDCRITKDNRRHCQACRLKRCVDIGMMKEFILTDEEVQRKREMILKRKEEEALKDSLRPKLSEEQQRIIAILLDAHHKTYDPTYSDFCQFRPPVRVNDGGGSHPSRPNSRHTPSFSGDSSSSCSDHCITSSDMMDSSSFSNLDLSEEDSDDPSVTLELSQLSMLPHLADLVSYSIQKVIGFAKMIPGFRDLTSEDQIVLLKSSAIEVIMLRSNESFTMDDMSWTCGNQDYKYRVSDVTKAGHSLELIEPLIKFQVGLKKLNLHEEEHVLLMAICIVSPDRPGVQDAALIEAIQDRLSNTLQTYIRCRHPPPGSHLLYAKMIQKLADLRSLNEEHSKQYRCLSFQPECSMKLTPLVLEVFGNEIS
Sequence of Voltage-gated inwardly rectifying potassium channel KCNH2 (Homo sapiens) (Q12809 whole entry, looked up): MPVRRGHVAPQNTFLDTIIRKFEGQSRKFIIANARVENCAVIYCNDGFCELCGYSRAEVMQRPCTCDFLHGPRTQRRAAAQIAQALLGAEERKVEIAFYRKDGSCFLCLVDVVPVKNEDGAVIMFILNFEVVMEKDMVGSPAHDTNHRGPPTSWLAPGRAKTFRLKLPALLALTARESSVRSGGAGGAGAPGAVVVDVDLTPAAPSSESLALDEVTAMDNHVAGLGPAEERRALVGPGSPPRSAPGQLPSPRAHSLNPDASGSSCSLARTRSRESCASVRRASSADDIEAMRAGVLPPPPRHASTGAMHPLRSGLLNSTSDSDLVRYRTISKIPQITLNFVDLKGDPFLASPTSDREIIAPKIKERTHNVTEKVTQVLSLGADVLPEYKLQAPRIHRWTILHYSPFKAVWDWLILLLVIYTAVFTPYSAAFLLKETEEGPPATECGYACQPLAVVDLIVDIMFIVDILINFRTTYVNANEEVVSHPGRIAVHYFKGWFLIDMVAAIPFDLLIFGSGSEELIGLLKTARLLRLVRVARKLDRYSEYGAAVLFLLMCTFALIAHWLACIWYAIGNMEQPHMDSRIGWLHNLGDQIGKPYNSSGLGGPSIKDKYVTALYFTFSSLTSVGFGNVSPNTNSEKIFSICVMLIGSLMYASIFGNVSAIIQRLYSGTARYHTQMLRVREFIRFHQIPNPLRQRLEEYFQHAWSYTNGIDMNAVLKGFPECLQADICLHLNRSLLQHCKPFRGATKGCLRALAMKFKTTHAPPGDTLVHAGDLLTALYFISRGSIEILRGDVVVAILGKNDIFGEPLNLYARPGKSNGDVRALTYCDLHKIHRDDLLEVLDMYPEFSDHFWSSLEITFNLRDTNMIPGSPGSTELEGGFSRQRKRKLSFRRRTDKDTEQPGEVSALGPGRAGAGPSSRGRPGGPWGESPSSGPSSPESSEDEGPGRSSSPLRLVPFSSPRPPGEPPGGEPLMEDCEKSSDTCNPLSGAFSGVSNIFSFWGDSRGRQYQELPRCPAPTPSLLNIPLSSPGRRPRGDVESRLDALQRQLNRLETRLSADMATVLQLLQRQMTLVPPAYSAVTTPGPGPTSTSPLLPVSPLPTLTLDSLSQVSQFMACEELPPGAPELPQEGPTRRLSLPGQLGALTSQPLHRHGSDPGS
Sequence of Glucocorticoid receptor (Homo sapiens) (P04150 whole entry, looked up): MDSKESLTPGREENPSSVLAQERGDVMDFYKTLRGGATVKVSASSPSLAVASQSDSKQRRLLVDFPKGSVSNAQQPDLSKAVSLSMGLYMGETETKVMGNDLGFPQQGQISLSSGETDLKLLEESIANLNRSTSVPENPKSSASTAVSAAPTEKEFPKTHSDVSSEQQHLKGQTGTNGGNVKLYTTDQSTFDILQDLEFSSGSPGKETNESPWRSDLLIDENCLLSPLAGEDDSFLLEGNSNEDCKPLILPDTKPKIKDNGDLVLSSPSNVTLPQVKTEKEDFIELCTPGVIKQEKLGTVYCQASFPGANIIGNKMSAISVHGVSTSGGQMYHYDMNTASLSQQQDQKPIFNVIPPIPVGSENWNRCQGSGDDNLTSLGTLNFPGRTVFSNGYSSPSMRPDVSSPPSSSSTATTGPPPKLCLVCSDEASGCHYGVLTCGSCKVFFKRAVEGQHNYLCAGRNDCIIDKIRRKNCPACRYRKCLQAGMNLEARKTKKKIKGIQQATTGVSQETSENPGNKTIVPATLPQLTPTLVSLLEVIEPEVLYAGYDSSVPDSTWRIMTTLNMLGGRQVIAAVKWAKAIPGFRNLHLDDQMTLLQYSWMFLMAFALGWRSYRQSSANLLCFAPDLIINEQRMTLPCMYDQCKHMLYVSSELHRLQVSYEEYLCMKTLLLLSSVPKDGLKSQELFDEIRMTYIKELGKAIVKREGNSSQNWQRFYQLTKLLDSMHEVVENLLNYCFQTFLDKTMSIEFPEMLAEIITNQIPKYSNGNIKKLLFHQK
Sequence of Glucagon-like peptide 1 receptor (Homo sapiens) (P43220 whole entry, looked up): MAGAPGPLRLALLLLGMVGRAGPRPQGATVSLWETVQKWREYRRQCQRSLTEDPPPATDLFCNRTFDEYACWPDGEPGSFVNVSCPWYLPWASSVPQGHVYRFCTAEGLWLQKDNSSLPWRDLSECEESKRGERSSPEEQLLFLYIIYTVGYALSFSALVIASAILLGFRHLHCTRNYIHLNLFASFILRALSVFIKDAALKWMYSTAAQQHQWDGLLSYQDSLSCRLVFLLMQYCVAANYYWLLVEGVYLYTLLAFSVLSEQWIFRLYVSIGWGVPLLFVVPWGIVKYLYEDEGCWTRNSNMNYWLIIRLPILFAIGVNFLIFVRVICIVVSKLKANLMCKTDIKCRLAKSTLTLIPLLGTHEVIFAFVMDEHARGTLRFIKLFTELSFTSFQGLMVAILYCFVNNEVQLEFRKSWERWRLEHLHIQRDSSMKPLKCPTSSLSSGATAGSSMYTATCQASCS

Cc1cc(O)c2c(c1)C(=O)c1cc(O)cc(O)c1C2=O
inactive: outcome [1] | max response [3] -11.8% | activity change % (negative = inhibition) [4] -22% | outcome [5]
1.07%: max response [2]

S=c1nc[nH]c2nc[nH]c12
inactive: Potency [6]

CC(=O)Nc1ccc(O)cc1
inactive: Potency [6] | Potency [7] | Potency [8]

c1ccc2[nH]c(-c3cscn3)nc2c1
8.2% and -19.9%: max response [18]
-13.4%: max response [15]
inactive: outcome [9] | outcome [10] | Potency [11] | outcome [16] | outcome [17] | outcome [19] | outcome [1] | max response [3] 14% and 3.02% | activity change % (negative = inhibition) [4] -27.5% | Potency [6] | Potency [8] | Potency [12] | Potency [20]
-4.89% and -3.75%: max response [2]

COc1cc(OC)c(C(=O)CCCN2CCCC2)c(OC)c1
3.94%: max response [18]
15.9%: max response [15]
-15.1%: max response [2]
inactive: outcome [9] | outcome [10] | Potency [11] | outcome [16] | outcome [17] | outcome [19] | outcome [1] | max response [3] -23.6% | Potency [6] | Potency [7] | Potency [8] | Potency [12]

Cc1nc(Nc2ncc(C(=O)Nc3c(C)cccc3Cl)s2)cc(N2CCN(CCO)CC2)n1
inactive: Potency [6] | Potency [7]

Cc1cccc(CN2CCN(C(c3ccccc3)c3ccc(Cl)cc3)CC2)c1 (stereo unspecified)
active: Potency [6] 1.26 µM

NS(=O)(=O)c1cc(C(=O)O)c(NCc2ccco2)cc1Cl
inactive: outcome [10] | Potency [11] | outcome [16] | outcome [17] | outcome [1] | activity change % (negative = inhibition) [4] -7.01% and -13.6% | Potency [7] | Potency [8] | Potency [12] | Potency [20]
-4.16% and 9.44%: max response [15]

CCOC(=O)C1=C[C@@H](OC(CC)CC)[C@H](NC(C)=O)[C@@H](N)C1
inactive: Potency [6]

COC(=O)C1=C(C)NC(C)=C(C(=O)OC(C)C)C1c1cccc2nonc12 (stereo unspecified)
inactive: Potency [6]

— PubChem BioAssay (NCATS)
